# Source: the supplement of paper PMC12282887
# ± gives the standard deviation of the averaged measurements.
# How the values were obtained:
# Assay in all cases: promoter activity interaction Z-score (Lux/OD deviation from empty-vector control); higher = stronger promoter induction by the compound
# [1] = system: E. coli BW25113 acrABp lux reporter
# Method in brief: (§1)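 OD600 and luminescence of E. coli BW25113 reporter cultures (40 µl LB Lennox, 384-well plates, 37°C) were measured every 30 min for 12 h. Integration ran over 0–8 h for wild type or 1–9 h for deletion strains, and wells with growth below 10% of the median were dropped. The score is the Z-transformed residual of growth-normalised luminescence fitted against a control.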
# [2] = system: E. coli BW25113 micFp lux reporter
# Method in brief: as §1
# [3] = system: E. coli BW25113 ompFp lux reporter
# Method in brief: as §1
# [4] = system: E. coli BW25113 robp lux reporter
# Method in brief: as §1
# [5] = system: E. coli BW25113 soxSp lux reporter
# Method in brief: as §1
# [6] = system: E. coli BW25113 tolCp lux reporter
# Method in brief: as §1
# [7] = 32.1 µg/ml, genetic background: wild type
# [8] = 32.1 µg/ml, genetic background: ΔmarA
# [9] = 32.1 µg/ml, genetic background: Δrob
# [10] = 32.1 µg/ml, genetic background: ΔsoxS
# [11] = 64.2 µg/ml, genetic background: wild type
# [12] = 64.2 µg/ml, genetic background: ΔmarA
# [13] = 64.2 µg/ml, genetic background: Δrob
# [14] = 64.2 µg/ml, genetic background: ΔsoxS
# [15] = 128.4 µg/ml, genetic background: wild type
# [16] = 128.4 µg/ml, genetic background: ΔmarA
# [17] = 128.4 µg/ml, genetic background: Δrob
# [18] = 128.4 µg/ml, genetic background: ΔsoxS
# [19] = 256.8 µg/ml, genetic background: wild type
# [20] = 256.8 µg/ml, genetic background: ΔmarA
# [21] = 256.8 µg/ml, genetic background: Δrob
# [22] = 256.8 µg/ml, genetic background: ΔsoxS
# [23] = 11.4 µg/ml, genetic background: wild type
# [24] = 11.4 µg/ml, genetic background: ΔmarA
# [25] = 11.4 µg/ml, genetic background: Δrob
# [26] = 11.4 µg/ml, genetic background: ΔsoxS
# [27] = 22.8 µg/ml, genetic background: wild type
# [28] = 22.8 µg/ml, genetic background: ΔmarA
# [29] = 22.8 µg/ml, genetic background: Δrob
# [30] = 22.8 µg/ml, genetic background: ΔsoxS
# [31] = 45.5 µg/ml, genetic background: wild type
# [32] = 45.5 µg/ml, genetic background: ΔmarA
# [33] = 45.5 µg/ml, genetic background: Δrob
# [34] = 45.5 µg/ml, genetic background: ΔsoxS
# [35] = 91.1 µg/ml, genetic background: wild type
# [36] = 91.1 µg/ml, genetic background: ΔmarA
smiles,measurement,setting,value
CN(C)C(=O)C(CCN1CCC(O)(c2ccc(Cl)cc2)CC1)(c1ccccc1)c1ccccc1 [Loperamide],promoter activity interaction Z-score,[1]; [7],0.0421 ± 0.17
same,promoter activity interaction Z-score,[1]; [8],0.36 ± 0.083
same,promoter activity interaction Z-score,[1]; [9],-0.0142 ± 0.12
same,promoter activity interaction Z-score,[1]; [10],0.372 ± 0.34
same,promoter activity interaction Z-score,[1]; [11],-0.16 ± 0.23
same,promoter activity interaction Z-score,[1]; [12],0.126 ± 1.6
same,promoter activity interaction Z-score,[1]; [13],-0.00894 ± 0.11
same,promoter activity interaction Z-score,[1]; [14],0.114 ± 0.11
same,promoter activity interaction Z-score,[1]; [15],-0.237 ± 0.23
same,promoter activity interaction Z-score,[1]; [16],0.287 ± 0.52
same,promoter activity interaction Z-score,[1]; [17],-0.146 ± 0.17
same,promoter activity interaction Z-score,[1]; [18],0.111 ± 0.11
same,promoter activity interaction Z-score,[1]; [19],0.213 ± 0.0047
same,promoter activity interaction Z-score,[1]; [20],-1.07 ± 0.54
same,promoter activity interaction Z-score,[1]; [21],0.0923 ± 0.42
same,promoter activity interaction Z-score,[1]; [22],-0.358 ± 0.52
same,promoter activity interaction Z-score,[2]; [7],0.145 ± 0.076
same,promoter activity interaction Z-score,[2]; [8],0.0394 ± 0.035
same,promoter activity interaction Z-score,[2]; [9],0.0787 ± 0.17
same,promoter activity interaction Z-score,[2]; [10],-0.0846 ± 0.15
same,promoter activity interaction Z-score,[2]; [11],0.186 ± 0.1
same,promoter activity interaction Z-score,[2]; [12],0.0703 ± 0.0014
same,promoter activity interaction Z-score,[2]; [13],0.0931 ± 0.092
same,promoter activity interaction Z-score,[2]; [14],-0.0463 ± 0.045
same,promoter activity interaction Z-score,[2]; [15],0.0787 ± 0.19
same,promoter activity interaction Z-score,[2]; [16],0.0574 ± 0.025
same,promoter activity interaction Z-score,[2]; [17],0.0936 ± 0.24
same,promoter activity interaction Z-score,[2]; [18],-0.14 ± 0.12
same,promoter activity interaction Z-score,[2]; [19],-0.186 ± 0.52
same,promoter activity interaction Z-score,[2]; [20],-0.0712 ± 0.25
same,promoter activity interaction Z-score,[2]; [21],-0.12 ± 0.022
same,promoter activity interaction Z-score,[2]; [22],-0.469 ± 0.21
same,promoter activity interaction Z-score,[3]; [7],-0.00512 ± 0.32
same,promoter activity interaction Z-score,[3]; [8],0.262 ± 0.052
same,promoter activity interaction Z-score,[3]; [9],0.0272 ± 0.031
same,promoter activity interaction Z-score,[3]; [10],-0.21 ± 0.06
same,promoter activity interaction Z-score,[3]; [11],0.0346 ± 0.0034
same,promoter activity interaction Z-score,[3]; [12],-0.0766 ± 0.0049
same,promoter activity interaction Z-score,[3]; [13],-0.471 ± 0.21
same,promoter activity interaction Z-score,[3]; [14],-0.28 ± 0.26
same,promoter activity interaction Z-score,[3]; [15],-0.593 ± 0.28
same,promoter activity interaction Z-score,[3]; [16],-0.537 ± 0.65
same,promoter activity interaction Z-score,[3]; [17],-1.29 ± 0.17
same,promoter activity interaction Z-score,[3]; [18],-1.21 ± 0.3
same,promoter activity interaction Z-score,[3]; [19],0.202 ± 0.2
same,promoter activity interaction Z-score,[3]; [20],0.819 ± 0.3
same,promoter activity interaction Z-score,[3]; [21],-0.591 ± 0.47
same,promoter activity interaction Z-score,[3]; [22],0.54 ± 0.76
same,promoter activity interaction Z-score,[4]; [7],-0.195 ± 0.23
same,promoter activity interaction Z-score,[4]; [8],-0.672 ± 0.52
same,promoter activity interaction Z-score,[4]; [9],0.735 ± 0.061
same,promoter activity interaction Z-score,[4]; [10],0.0686 ± 0.097
same,promoter activity interaction Z-score,[4]; [11],0.0117 ± 0.077
same,promoter activity interaction Z-score,[4]; [12],-0.171 ± 0.68
same,promoter activity interaction Z-score,[4]; [13],0.22 ± 0.015
same,promoter activity interaction Z-score,[4]; [14],0.000621 ± 0.037
same,promoter activity interaction Z-score,[4]; [15],-0.524 ± 0.45
same,promoter activity interaction Z-score,[4]; [16],-0.323 ± 0.55
same,promoter activity interaction Z-score,[4]; [17],-0.996 ± 0.2
same,promoter activity interaction Z-score,[4]; [18],-0.571 ± 0.73
same,promoter activity interaction Z-score,[4]; [19],-1.15 ± 0.5
same,promoter activity interaction Z-score,[4]; [20],-0.901 ± 1.4
same,promoter activity interaction Z-score,[4]; [21],-2.1 ± 0.29
same,promoter activity interaction Z-score,[4]; [22],-1.78 ± 0.21
same,promoter activity interaction Z-score,[5]; [7],0.154 ± 0.15
same,promoter activity interaction Z-score,[5]; [8],-0.043 ± 0.059
same,promoter activity interaction Z-score,[5]; [9],0.355 ± 0.12
same,promoter activity interaction Z-score,[5]; [10],0.325 ± 0.045
same,promoter activity interaction Z-score,[5]; [11],-0.0625 ± 0.16
same,promoter activity interaction Z-score,[5]; [12],-0.0378 ± 0.015
same,promoter activity interaction Z-score,[5]; [13],0.149 ± 0.035
same,promoter activity interaction Z-score,[5]; [14],-0.0736 ± 0.2
same,promoter activity interaction Z-score,[5]; [15],0.0173 ± 0.089
same,promoter activity interaction Z-score,[5]; [16],0.196 ± 0.047
same,promoter activity interaction Z-score,[5]; [17],-0.0928 ± 0.32
same,promoter activity interaction Z-score,[5]; [18],-0.2 ± 0.021
same,promoter activity interaction Z-score,[5]; [19],-0.236 ± 0.14
same,promoter activity interaction Z-score,[5]; [20],-0.217 ± 0.25
same,promoter activity interaction Z-score,[5]; [21],-0.0806 ± 0.13
same,promoter activity interaction Z-score,[5]; [22],-0.169 ± 0.064
same,promoter activity interaction Z-score,[6]; [7],-0.194 ± 0.29
same,promoter activity interaction Z-score,[6]; [8],-0.0191 ± 0.39
same,promoter activity interaction Z-score,[6]; [9],-0.0299 ± 0.8
same,promoter activity interaction Z-score,[6]; [10],-0.292 ± 0.62
same,promoter activity interaction Z-score,[6]; [11],0.0244 ± 0.6
same,promoter activity interaction Z-score,[6]; [12],0.821 ± 0.86
same,promoter activity interaction Z-score,[6]; [13],-0.356 ± 0.33
same,promoter activity interaction Z-score,[6]; [14],0.551 ± 0.73
same,promoter activity interaction Z-score,[6]; [15],-0.426 ± 0.95
same,promoter activity interaction Z-score,[6]; [16],-0.198 ± 0.95
same,promoter activity interaction Z-score,[6]; [17],-0.855 ± 0.25
same,promoter activity interaction Z-score,[6]; [18],-0.596 ± 0.53
same,promoter activity interaction Z-score,[6]; [19],0.39 ± 0.18
same,promoter activity interaction Z-score,[6]; [20],0.271 ± 1.2
same,promoter activity interaction Z-score,[6]; [21],0.764 ± 1
same,promoter activity interaction Z-score,[6]; [22],0.351 ± 0.69
Cn1c(=O)[nH]c2[nH]c(=O)[nH]c2c1=O [1-Methyluric acid],promoter activity interaction Z-score,[1]; [23],-0.104 ± 0.078
same,promoter activity interaction Z-score,[1]; [24],0.564 ± 0.66
same,promoter activity interaction Z-score,[1]; [25],-0.212 ± 0.12
same,promoter activity interaction Z-score,[1]; [26],0.297 ± 0.53
same,promoter activity interaction Z-score,[1]; [27],0.00584 ± 0.0026
same,promoter activity interaction Z-score,[1]; [28],0.938 ± 0.94
same,promoter activity interaction Z-score,[1]; [29],-0.286 ± 0.35
same,promoter activity interaction Z-score,[1]; [30],0.0572 ± 0.41
same,promoter activity interaction Z-score,[1]; [31],-0.247 ± 0.3
same,promoter activity interaction Z-score,[1]; [32],-0.354 ± 0.38
same,promoter activity interaction Z-score,[1]; [33],-0.533 ± 0.26
same,promoter activity interaction Z-score,[1]; [34],0.207 ± 0.88
same,promoter activity interaction Z-score,[1]; [35],-0.104 ± 0.14
same,promoter activity interaction Z-score,[1]; [36],0.464 ± 0.1
same,promoter activity interaction Z-score,"[1]; 91.1 µg/ml, genetic background: Δrob",-0.246 ± 0.046
same,promoter activity interaction Z-score,"[1]; 91.1 µg/ml, genetic background: ΔsoxS",0.186 ± 0.74
same,promoter activity interaction Z-score,[2]; [23],-0.0236 ± 0.39
same,promoter activity interaction Z-score,[2]; [24],0.118 ± 0.021
same,promoter activity interaction Z-score,[2]; [25],0.0501 ± 0.18
same,promoter activity interaction Z-score,[2]; [26],0.153 ± 0.11
same,promoter activity interaction Z-score,[2]; [27],0.0921 ± 0.34
same,promoter activity interaction Z-score,[2]; [28],0.0777 ± 0.13
same,promoter activity interaction Z-score,[2]; [29],0.162 ± 0.1
same,promoter activity interaction Z-score,[2]; [30],-0.0599 ± 0.019
same,promoter activity interaction Z-score,[2]; [31],-0.0797 ± 0.0059
same,promoter activity interaction Z-score,[2]; [32],0.0715 ± 0.14
same,promoter activity interaction Z-score,[2]; [33],-0.119 ± 0.051
same,promoter activity interaction Z-score,[2]; [34],0.323 ± 0.18
same,promoter activity interaction Z-score,[2]; [35],-0.191 ± 0.057
same,promoter activity interaction Z-score,[2]; [36],0.0296 ± 0.15
